Sampled rows, rich in hits. Any-hit rate of the full collection: about 4%.
NALP3 yeast inh: NALP3 inflammasome inhibitors in reconstituted yeast, primary screen, luminescence, uHTS; inhibition, % at 10 µM; hit rate 0.39% among 330,000; AID 2825, 2010; Yeast reconstituted NLRP3/ASC/caspase-1, beta-gal luminescence, 24 h;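 active means inhibition of 50% or more; inactive means inhibition below 50%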;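 further: plate controls were induced DMSO wells for no effect and uninduced yeast grown without galactose for full effect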
tim23-1 inh: growth inhibitors of tim23-1 mutant yeast, primary screen, luminescence, uHTS. S. cerevisiae tim23-1 growth, BacTiter-Glo luminescence, 24 h. inhibition, % at 20 µM. hit rate 1.3% among 330,000. AID 463212, 2010;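 active means growth inhibition of the mutant yeast at or above 50%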;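 further: temperature-sensitive mutant grown at 25 °C; plate controls were DMSO-treated mutant yeast for no effect and medium wells lacking yeast for full effect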
tim10-1 inh: growth inhibitors of tim10-1 mutant yeast, primary screen, luminescence, uHTS | hit rate 2.2% among 330,000 | AID 463190, 2010 | inhibition, % at 20 µM | S. cerevisiae tim10-1 ts strain growth, BacTiter-Glo, 24 h;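 active means inhibition of at least 40%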;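 further: mutant grown at 25 °C; 0% = DMSO wells with yeast and 100% = wells holding no yeast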
NALP1 yeast inh: NALP1 inflammasome inhibitors in reconstituted yeast, colorimetric, S. cerevisiae, triplicate retest | S. cerevisiae NALP1/ASC/caspase-1 growth, X-gal OD620, 72 h | hit rate 0.61% among 280,000 | inhibition, % at 10 µM | AID 2071, 2009; in the data active means inhibition mostly above about 24%, no sharp cut-off; inactive means mostly below about 32%
TIM10 inh: growth inhibitors of isogenic TIM10 control yeast, primary screen, counter-screen for tim10-1 yeast inhibitor project, luminescence, uHTS | S. cerevisiae TIM10 strain growth, BacTiter-Glo luminescence, 24 h | inhibition, % at 10 µM | hit rate 1.4% among 330,000 | AID 463195, 2010;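 active means inhibition of 40% or more at the single tested concentration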;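 further: wild-type TIM10 isogenic control strain grown at permissive 25 °C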
tim23-1 confirm: tim23-1 mutant yeast growth inhibitors, confirmation, luminescence, single concentration. shares compounds with tim23-1 inh. hit rate 83% among 4,400. S. cerevisiae tim23-1 growth, BacTiter-Glo luminescence, 24 h. inhibition, % at 20 µM;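 active means inhibition above about 39% in either of two replicate wells at 20 µM, limit read from the data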;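 further: temperature-sensitive tim23-1 mutant grown at 25 °C; 0% = DMSO wells with yeast and 100% = medium wells without yeast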
Starred values were filed as active, the others as inactive; . = no result shown.

SMILES	NALP3 yeast inh	tim23-1 inh	tim10-1 inh	NALP1 yeast inh	TIM10 inh	tim23-1 confirm
O=C(O)c1nccnc1C(=O)Nc1ccccc1-c1ccccc1	8.4	14.4	-2.5	.	-0.7	.
Cc1cccc(N=Nc2cnc(N)s2)c1	24.7	52.0*	27.9	2.3	21.6	52.8*
NNc1ncnc2scc(-c3ccc(Cl)cc3)c12	3.6	58.2*	6.3	25.1	31.3	49.6*
CC1(C)COC(c2cc([N+](=O)[O-])ccc2Cl)=N1	27.8	8.7	-3.1	0.9	-31.1	.
COc1ccccc1CNC(=O)COC(=O)c1cccc(S(=O)(=O)N2CCOCC2)c1	6.2	17.0	5.5	.	18.1	.
Cc1ccc(-c2nc(Nc3ccc(O)cc3)c3ccccc3n2)cc1	42.9	74.2*	13.6	30.3	26.5	44.2*
CC(C)[C@H](NS(=O)(=O)c1ccc(Cl)cc1)C(=O)OCC(=O)c1c(N)n(C)c(=O)n(C)c1=O	23.0	0.8	3.6	.	-1.5	.
Cc1ccc(NC(=O)C(C)OC(=O)Cn2[nH]c(=O)c3ccccc3c2=O)cc1 (stereo not drawn)	-4.6	-5.3	-12.6	.	-8.9	.
O=C(COC(=O)c1nc(Cl)ccc1Cl)NNC(=O)c1cccs1	11.0	10.5	4.2	.	11.6	.
O=C1c2ccsc2SCCN1Cc1c(Cl)cccc1Cl	18.7	44.9	28.5	54.5	26.0	.
Oc1ccc(Cl)cc1CNc1cnc2ccccc2c1	28.5	61.6*	-2.3	-1.2	25.6	64.5*
Cc1cc(NC(=O)CN2CCc3ccccc3C2)nc2c1c(=O)oc1ccccc12	2.9	53.1*	24.5	8.0	30.0	62.4*
COc1ccc(C2CC(c3ccc(Br)cc3)=NN2C(=O)CCC(=O)O)cc1OC (stereo not drawn)	14.0	95.6*	0.8	8.6	-0.5	15.3
Cc1ccc(O)c(C2=Nc3ccccc3N=C(c3ccc([N+](=O)[O-])cc3)C2)c1	9.3	-24.5	5.1	14.9	-31.2	.
COC(=O)N/N=C/c1cc(Br)ccc1O	30.1	2.0	23.3	-5.3	7.8	.
CN(CC(=O)Nc1ccc(Cl)c(C(F)(F)F)c1)C(=O)c1ccc(N2CCOCC2)c([N+](=O)[O-])c1	4.2	-17.7	-20.0	.	-17.0	.
Cc1c(O)c(CN2CCCC2)cc2c3c(c(=O)oc12)CCC3	-0.2	53.4*	20.2	20.8	9.0	35.5
O=C(N/N=C/C(Cl)=C/c1ccccc1)c1ccccc1F	42.0	50.9*	20.7	22.0	4.4	27.1
COC(=O)c1cccc(-c2ccc(C(c3c(C)[nH][nH]c3=O)c3c(C)[nH][nH]c3=O)o2)c1	0.0	50.7*	33.4	-2.6	5.3	49.3*
CCn1c(/C=C/c2ccccc2)nc2ccccc2c1=O	24.9	-10.5	7.3	-4.8	8.8	.
Cc1ccc(/C=N/n2c(C3CCCCC3)n[nH]c2=S)cc1	30.4	57.4*	25.2	-2.6	16.2	38.7
Brc1csc(/C=N/Nc2nc3ccccc3s2)c1	6.1	13.6	35.8	22.5	27.1	.
Cc1cc(SCC(=O)N/N=C/c2ccc(O)cc2O)nc2ccccc12	22.6	50.7*	17.6	-13.3	27.9	52.4*
O=[N+]([O-])c1nn(-c2ccc3c(c2)OCCO3)n(O)c1=Nc1ccccc1	30.7	53.1*	36.3	-36.9	4.8	23.4
CNc1ccc(Br)cc(C(=O)/C=C/c2cccc(Cl)c2Cl)c1=O	.	.	.	2.6	.	.
SMILES	NALP3 yeast inh	tim23-1 inh	tim10-1 inh	NALP1 yeast inh	TIM10 inh	tim23-1 confirm
Cc1ccc2c(c1)CCCN2C(=O)c1ccoc1C	-15.7	18.4	28.2	1.4	-8.2	.
CCCCCCNC(=O)CC(c1ccccc1)c1cc(Br)ccc1O (stereo not drawn)	18.3	40.5	36.0	8.2	5.0	.
Cc1cc(C)cc(CSc2ccc(S(=O)(=O)N3CCCC3)cn2)c1	34.7	1.3	-11.5	.	-14.3	.
CC1(C)C=Cc2c(ccc3c2OC[C@H](c2ccc(O)cc2O)C3)O1	13.9	74.8*	-52.6	.	27.8	-7.6
CCc1cc(C(=O)c2ccc(C)cc2)c(NC(=O)CCl)s1	-16.0	50.3*	39.7	11.6	28.0	49.0*
COc1ccc(-c2nn(CCC#N)cc2C(=O)Nc2cccc(C(=O)O)c2)cc1OC	7.8	9.8	12.9	22.6	0.9	.
N#Cc1ccc(COC(=O)CCc2c[nH]c3ccccc23)cc1	7.7	38.6	15.9	-7.1	-2.1	.
COC(=O)[C@H](CC(C)C)NC(=O)c1cc2c(cn1)[nH]c1ccccc12	8.8	59.2*	34.3	10.3	34.3	62.6*
COc1cccc2sc3cc(NCc4ccc5c(c4)OCO5)ccc3c(=O)c12	28.2	67.8*	-32.7	.	16.7	56.1*
Cc1noc(C)c1CSCC(=O)N(C)CC(=O)Nc1ccc(F)c(F)c1F	13.9	7.4	2.9	.	-1.8	.
Cc1cc(SCC(=O)N/N=C/c2ccc(O)c(O)c2)nc2ccccc12	17.0	11.5	-2.4	13.7	-10.4	.
CCN(CC)CCN1C(=O)C(O)=C(C(=O)c2cc3cccc(OC)c3o2)C1c1cccs1 (stereo not drawn)	14.5	3.2	-11.6	0.4	-3.4	.
Cc1ccc(OCC(=O)OC(C)CN2CCCCC2)cc1 (stereo not drawn)	22.0	11.9	2.3	11.9	2.4	.
Fc1ccc(Oc2nc(-c3ccccn3)nc3ccccc23)cc1	28.1	50.1*	37.2	6.0	14.9	50.5*
O=C(N/N=C/C(Cl)=C/c1ccccc1)c1ccco1	49.7	63.7*	-49.2	15.3	-22.1	7.3
Cc1ccccc1CN1CCN(C(C)C(=O)NNC(=O)c2ccc(F)cc2)CC1 (stereo not drawn)	11.4	-5.1	-11.5	.	3.2	.
Cc1ncoc1C(=O)NC1CC(C)(C)Cc2c1cnn2-c1ccccc1 (stereo not drawn)	27.9	9.0	16.4	4.1	9.0	.
Cc1onc(-c2ccccc2)c1C(=O)Nc1ccccc1NC(=O)c1c(-c2ccccc2)noc1C	7.5	2.8	5.4	9.3	2.5	.
O=c1c(-c2ccccc2)c(-c2ccccc2)oc2cc(O)cc(O)c12	-16.4	54.6*	21.8	-10.5	30.5	-24.4
CCN(C(=S)NC(=O)c1ccccc1Br)C1CCCCC1	18.2	57.7*	28.1	26.4	34.9	43.7*
CC1=C/C(=C(/c2ccc(O)c(C)c2)c2ccccc2S(=O)(=O)O)C=CC1=O	26.0	7.8	10.8	.	13.0	.
CCC(C)NC(=O)c1ccc(NC(=O)CC2SC(N3CCCC3)=NC2=O)cc1 (stereo not drawn)	6.5	4.9	6.7	.	3.6	.
CC(=O)NC(c1ccc2ccccc2c1)c1ccc2cccnc2c1O (stereo not drawn)	34.8	55.3*	17.7	-5.0	-28.1	70.8*
CCOC(=O)c1cccnc1SCc1cc(=O)n2ccccc2n1	15.0	70.6*	17.1	3.5	-5.2	64.8*
Cc1cc(C)c2c(c1)OC(=O)CC2c1ccccc1C (stereo not drawn)	.	53.9*	26.4	.	-1.5	29.2

High-throughput results from PubChem BioAssay.
